# Test results reported in PubChem BioAssay AID1159580 (chemical genetic matrix, 2015).
# Screen size: about 5,500 compounds; about 2,000 (36%) were called active. About 18% were inconclusive and are not listed. Some of the results follow. Unmarked numbers belong to inactive results. Cut-off read from the data, not from the text of the source: active = normalized growth mostly below about 0.91 (no sharp cut-off); inconclusive = no clear call, values can overlap the other calls; inactive = mostly above about 0.92.
# Assay: chemical genetic growth profiling, strain panel (AID 1159580);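 note: tested at 20 µM; growth read once vehicle control cultures reached saturation at 30 °C; 1 = growth at the plate median or of vehicle wells; lower values mean less growth of the strain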
# Conditions: S. cerevisiae deletion strains, growth OD
# [1] = locus YAR019C, strain CDC15, active compounds read low
# [2] = locus YBL105C, strain PKC1, active compounds read low
# [3] = locus YBR135W, strain CKS1, active compounds read low
# [4] = locus YBR136W, strain MEC1, active compounds read low
# [5] = locus YBR160W, strain CDC28, active compounds read low
# [6] = locus YDL017W, strain CDC7, active compounds read low
# [7] = locus YDL028C, strain MPS1, active compounds read low
# [8] = locus YDL101C, strain DUN1, active compounds read low
# [9] = locus YDL108W, strain KIN28, active compounds read low
# [10] = locus YDL132W, strain cdc53, active compounds read low
# [11] = locus YDL214C, strain PRR2, active compounds read low
# [12] = locus YDR052C, strain DBF4, active compounds read low
# [13] = locus YDR054C, strain cdc34, active compounds read low
# [14] = locus YDR226W, strain ADK1, active compounds read low
# [15] = locus YDR477W, strain SNF1, active compounds read low
# [16] = locus YER123W, strain YCK3, active compounds read low
# [17] = locus YER133W, strain GLC7, active compounds read low
# [18] = locus YFL009W, strain cdc4, active compounds read low
# [19] = locus YFL029C, strain CAK1, active compounds read low
# [20] = locus YFR003C, strain YPI1, active compounds read low
# [21] = locus YFR019W, strain FAB1, active compounds read low
# [22] = locus YFR028C, strain CDC14, active compounds read low
# [23] = locus YGR040W, strain KSS1, active compounds read low
# [24] = locus YGR052W, strain FMP48, active compounds read low
# [25] = locus YGR092W, strain DBF2, active compounds read low
# [26] = locus YHR030C, strain SLT2, active compounds read low
# [27] = locus YHR079C, strain IRE1, active compounds read low
# [28] = locus YHR082C, strain KSP1, active compounds read low
# [29] = locus YHR205W, strain SCH9, active compounds read low
# [30] = locus YIL147C, strain SLN1, active compounds read low
# [31] = locus YJL095W, strain BCK1, active compounds read low
# [32] = locus YJL128C, strain PBS2, active compounds read low
# [33] = locus YJL157C, strain FAR1, active compounds read low
# [34] = locus YJR016C, strain ILV3, active compounds read low
# [35] = locus YJR066W, strain TOR1 (second series), active compounds read low
# [36] = locus YJR066W, strain TOR1, active compounds read low
# [37] = locus YKL048C, strain ELM1, active compounds read low
# [38] = locus YKL067W, strain YNK1, active compounds read low
# [39] = locus YKL101W, strain HSL1, active compounds read low
# [40] = locus YKL193C, strain SDS22, active compounds read low
# [41] = locus YKL203C, strain TOR2, active compounds read low
# [42] = locus YLR113W, strain HOG1, active compounds read low
# [43] = locus YLR133W, strain CKI1, active compounds read low
# [44] = locus YLR403W, strain SFP1, active compounds read low
# [45] = locus YML070W, strain DAK1, active compounds read low
# [46] = locus YMR001C, strain CDC5, active compounds read low
# [47] = locus YMR205C, strain PFK2 (second series), active compounds read low
# [48] = locus YMR277W, strain FCP1, active compounds read low
# [49] = locus YNL006W, strain LST8, active compounds read low
# [50] = locus YNL020C, strain ARK1, active compounds read low
# [51] = locus YNL161W, strain CBK1, active compounds read low
# [52] = locus YNL183C, strain NPR1, active compounds read low
# [53] = locus YNL207W, strain RIO2, active compounds read low
# [54] = locus YNL222W, strain SSU72, active compounds read low
# [55] = locus YNL307C, strain MCK1 (second series), active compounds read low
# [56] = locus YOL078W, strain AVO1, active compounds read low
# [57] = locus YOL136C, strain PFK27, active compounds read low
# [58] = locus YOR061W, strain CKA2, active compounds read low
# [59] = locus YOR119C, strain RIO1, active compounds read low
# [60] = locus YOR231W, strain MKK1, active compounds read low
# [61] = locus YOR329C, strain SCD5, active compounds read low
# [62] = locus YPL031C, strain PHO85, active compounds read low
# [63] = locus YPL153C, strain RAD53, active compounds read low
# [64] = locus YPL204W, strain HRR25, active compounds read low
# [65] = locus YPL209C, strain IPL1, active compounds read low
# [66] = locus YPL256C, strain CLN2, active compounds read low
# [67] = locus YPR025C, strain CCL1, active compounds read low
# [68] = locus YPR106W, strain ISR1, active compounds read low
# [69] = locus YPR111W, strain DBF20, active compounds read low
# [70] = strain NNK1, active compounds read low
# [71] = strain TSCII, active compounds read low
structure (smiles),measurement,setting,value
FC(F)(F)c1cccc(NNC(=S)Nc2ccccc2)c1,normalized growth,[1],0.996
same,normalized growth,[2],1
same,normalized growth,[3],1
same,normalized growth,[4],0.999
same,normalized growth,[5],0.997
same,normalized growth,[6],0.998
same,normalized growth,[7],1
same,normalized growth,[8],0.994
same,normalized growth,[9],1.01
same,normalized growth,[10],0.99
same,normalized growth,[11],0.951
same,normalized growth,[12],0.998
same,normalized growth,[13],0.989
same,normalized growth,[14],0.999
same,normalized growth,[15],0.882
same,normalized growth,[16],0.912
same,normalized growth,[17],0.975
same,normalized growth,[18],1
same,normalized growth,[19],1
same,normalized growth,[20],1.01
same,normalized growth,[21],0.974
same,normalized growth,[22],1
same,normalized growth,[23],0.897
same,normalized growth,[24],0.957
same,normalized growth,[25],0.807
same,normalized growth,[26],0.754 (active)
same,normalized growth,[27],0.848
same,normalized growth,[28],0.876
same,normalized growth,[29],0.877
same,normalized growth,[30],0.998
same,normalized growth,[31],0.856
same,normalized growth,[32],0.986
same,normalized growth,[33],0.945
same,normalized growth,[34],0.996
same,normalized growth,[35],0.812
same,normalized growth,[36],0.861
same,normalized growth,[37],0.948
same,normalized growth,[38],0.937
same,normalized growth,[39],0.907
same,normalized growth,[40],1
same,normalized growth,[41],0.968
same,normalized growth,[42],0.764 (active)
same,normalized growth,[43],0.946
same,normalized growth,[44],0.929
same,normalized growth,[45],0.947
same,normalized growth,[46],1.01
same,normalized growth,[47],0.971
same,normalized growth,[48],0.994
same,normalized growth,[49],1
same,normalized growth,[50],0.925
same,normalized growth,[51],0.997
same,normalized growth,[52],0.874
same,normalized growth,[53],0.998
same,normalized growth,[54],0.999
same,normalized growth,[55],0.825
same,normalized growth,[56],0.995
same,normalized growth,[57],0.938
same,normalized growth,[58],0.856
same,normalized growth,[59],0.993
same,normalized growth,[60],0.882
same,normalized growth,[61],0.996
same,normalized growth,[62],0.894
same,normalized growth,[63],0.919
same,normalized growth,[64],0.89
same,normalized growth,[65],0.997
same,normalized growth,[66],0.848 (active)
same,normalized growth,[67],1
same,normalized growth,[68],1.01
same,normalized growth,[69],1
same,normalized growth,[70],0.995
same,normalized growth,[71],1
O=C(NC(=S)Nc1cccc(C(F)(F)F)c1)c1ccc2nonc2c1,normalized growth,[1],0.956
same,normalized growth,[2],0.968
same,normalized growth,[3],0.93
same,normalized growth,[4],0.952
same,normalized growth,[5],0.96
same,normalized growth,[6],0.96
same,normalized growth,[7],0.952
same,normalized growth,[8],0.957
same,normalized growth,[9],0.957
same,normalized growth,[10],0.967
same,normalized growth,[11],0.973
same,normalized growth,[12],0.978
same,normalized growth,[13],0.94
same,normalized growth,[14],0.957
same,normalized growth,[15],0.896
same,normalized growth,[16],0.971
same,normalized growth,[17],0.95
same,normalized growth,[18],0.944
same,normalized growth,[19],0.961
same,normalized growth,[20],0.96
same,normalized growth,[21],1
same,normalized growth,[22],0.944
same,normalized growth,[23],0.907
same,normalized growth,[24],1.04
same,normalized growth,[25],0.989
same,normalized growth,[26],0.774 (active)
same,normalized growth,[27],0.949
same,normalized growth,[28],0.912
same,normalized growth,[29],0.907
same,normalized growth,[30],0.952
same,normalized growth,[31],0.778
same,normalized growth,[32],0.978
same,normalized growth,[33],0.974
same,normalized growth,[34],0.93
same,normalized growth,[35],0.938
same,normalized growth,[36],0.838
same,normalized growth,[37],0.968
same,normalized growth,[38],0.979
same,normalized growth,[39],0.956
same,normalized growth,[40],0.953
same,normalized growth,[41],0.972
same,normalized growth,[42],0.713 (active)
same,normalized growth,[43],0.966
same,normalized growth,[44],0.968
same,normalized growth,[45],0.953
same,normalized growth,[46],0.957
same,normalized growth,[47],0.959
same,normalized growth,[48],0.953
same,normalized growth,[49],0.961
same,normalized growth,[50],0.962
same,normalized growth,[51],0.954
same,normalized growth,[52],0.852
same,normalized growth,[53],0.962
same,normalized growth,[54],0.947
same,normalized growth,[55],0.974
same,normalized growth,[56],0.953
same,normalized growth,[57],0.991
same,normalized growth,[58],0.967
same,normalized growth,[59],1.02
same,normalized growth,[60],0.863
same,normalized growth,[61],0.969
same,normalized growth,[62],0.912
same,normalized growth,[63],0.905
same,normalized growth,[64],0.936
same,normalized growth,[65],0.945
same,normalized growth,[66],0.831 (active)
same,normalized growth,[67],0.951
same,normalized growth,[68],0.973
same,normalized growth,[69],0.936
same,normalized growth,[70],0.954
same,normalized growth,[71],0.939
